Where “and” joins values, the source holds several entries; their conditions need not be identical. Equal values may be shown once. About 79,000 compounds went through this panel and 15% of them were active in at least one assay; those are over-represented in the sample as a whole. A structure can be active in one record and inactive in another. Calls of active or inactive are those of the source. Rule as the data show it: active = growth inhibition above about 70%; inactive = the rest. Where a SMILES comes first, the peptide text is derived from it. [ ]: non-standard residue; d: D form. ξ: configuration not given here. ξF = NC(Cc1ccccc1)C(=O)O
Columns and labels:
[1] = NCI Yeast Anticancer Drug Screen. Data for the rad50 strain (AID 155);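 also: 0% = growth of vehicle-only cultures of the same strain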; details: S. cerevisiae rad50 strain growth inhibition; at 50.0 µM; stronger effect = higher value
Procedure, shortened: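 Vehicle-treated cultures provide the reference for the growth inhibition reported for compound-exposed, repair-deficient yeast.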

[2] = NCI Yeast Anticancer Drug Screen. Data for the mec2-1 strain (AID 157); details: S. cerevisiae mec2-1 strain, at 50.0 µM, stronger effect = higher value
Procedure, shortened: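 Test agents were screened against the mec2-1 yeast strain, with defined DNA repair or cell cycle alteration. Growth was scored as inhibition against vehicle-only controls.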

[3] = NCI Yeast Anticancer Drug Screen. Data for the sgs1 mgt1 strain (AID 161);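 also: 0% = growth of cultures given vehicle only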; details: S. cerevisiae sgs1 mgt1 strain, at 50.0 µM, stronger effect = higher value
Procedure, shortened: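 Read-out: growth inhibition vs vehicle controls. Cells: mutant yeast strain deficient in DNA damage repair.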

[4] = NCI Yeast Anticancer Drug Screen. Data for the cln2 rad14 strain (AID 165);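 also: 0% = growth equal to vehicle treated cultures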; details: S. cerevisiae cln2 rad14 strain, at 50.0 µM, stronger effect = higher value
Procedure, shortened: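 Growth of compound-exposed yeast (cln2 rad14 genotype) measured and expressed as inhibition relative to vehicle.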

[5] = NCI Yeast Anticancer Drug Screen. Data for the bub3 strain (AID 167); details: S. cerevisiae bub3 mutant strain, at 50.0 µM, stronger effect = higher value
Procedure, shortened: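 Mutant yeast screening strain plus compound; vehicle-treated cultures serve as the 0% inhibition reference.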

[6] = NCI Yeast Anticancer Drug Screen. Data for the mlh1 rad18 strain (AID 175); details: S. cerevisiae mlh1 rad18 strain growth inhibition; at 50.0 µM; stronger effect = higher value
Procedure, shortened: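 In this whole-cell yeast screen, a strain with altered DNA damage repair is challenged with compound, and its growth is measured against matched vehicle-treated controls.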

Measured: growth inhibition

O=C(O)CC(O)C(=O)O (stereo not given)
inactive: [1] -2.95% and 0.45% | [2] -20.2% and 3.55% | [3] -39.1% and -1.05% | [4] -19.6% and 3.85% | [5] 5.25% and -2.85% | [6] -43% and -1.2%

OCC(O)C(O)C(O)c1cnn(-c2ccccc2)n1 (stereo not given)
inactive: [1] 8.95% and 4.85% | [2] -5.4% and 1.9% | [3] -4.6% and -4.7% | [4] 1.75% and -3.7% | [5] -2.85% and -8.2% | [6] 14.6% and -0.05%

Cc1ccc(C2=Nc3c(N)nc(N)nc3NC(c3ccccc3)C2)cc1 (stereo not given)
active: [1] 78.3% and 79.8% | [2] 81.8% and 79.5% | [3] 89.2% and 89.4% | [5] 75.8% and 77.4% | [6] 90% and 88.4%
inactive: [4] 63.5% and 62.7%

CC(C)C1CCC(NC(=O)Nc2ccccc2)CC1 (stereo not given)
70.5% (active) and 43.2% (inactive): [3]
inactive: [2] 48.5% and 20.3% | [4] 46.2% and -3.5% | [5] 66.7% and 23.6%
79.5% (active) and 20.6% (inactive): [1]
81.1% (active) and 44.8% (inactive): [6]

CC(C)CC(NC(=O)COc1ccc(Cl)cc1Cl)C(=O)O (stereo not given)
inactive: [1] -16.8% and -4.25% | [2] -3.15% and -14.4% | [3] 7.55% and -4.15% | [4] -50.5% and -21.7% | [5] 4.5% and 13.7% | [6] -3.8% and -11.1%

OCC1OCOC2C(CO)OCOC12 (stereo not given)
inactive: [1] -9.2% and -8.3% | [2] -21.4% and -3.75% | [3] -9.95% and 15.6% | [4] 0.65% and -36.2% | [5] -13.8% and -4.7% | [6] -4.7% and -3.1%

Cc1ccc(CCO)cc1
inactive: [1] 2.3% and 2.65% | [2] 0.95% and 2.6% | [3] 6.95% and -28.1% | [4] 0.5% and -47.2% | [5] -4.9% and -6.4% | [6] -2.75% and 0.35%

COC1OC(CO)C(O)C(O)C1N1C(=O)c2ccccc2C1=O (stereo not given)
inactive: [1] 9.35% and -4.5% | [2] -4.15% and 8.4% | [3] 22.6% and -3.85% | [4] 7.95% and -15.8% | [5] 12.2% and 4.45% | [6] 19% and -3.45%

CC(=O)OC1CC2CCC1(C)C2(C)C (stereo not given)
inactive: [1] 34.9% and 30.8% and -12.2% | [2] 26.9% and 26.1% and -20.2% | [3] 25.8% and -34.8% and -3.7% | [4] 19.9% and 18.3% and 5.2% | [5] 29.5% and -30.4% and 3.55% | [6] 4.85% and -78.1% and -14.2%

CN(C)CC1COC2Cc3ccccc3C1O2 (stereo not given)
inactive: [1] -43.2% and -0.75% | [2] -22.1% and -20.2% | [3] -17.2% and -1.65% | [4] -46.1% and 20.9% | [5] -19.1% and 21.5% | [6] -29.3% and 1.95%

Cc1ccc(NC2=CC(=O)C(=O)c3ccccc32)cc1
inactive: [1] 30% and 22.6% and 45.2% | [2] 40.7% and 36% and 14.1% | [3] 25% and 26.8% and 32.3% | [4] 5.55% and 8.9% and 30.9% | [5] 25.1% and 26.9% and 54.6% | [6] 15.4% and 60.9% and 33.4%

COc1ccc(-c2nc(SC3OC(COC(C)=O)C(OC(C)=O)C(OC(C)=O)C3OC(C)=O)n(C3OC(COC(C)=O)C(OC(C)=O)C(OC(C)=O)C3OC(C)=O)c(=O)c2C#N)cc1 (stereo not given)
inactive: [1] 11.2% and -3.9% | [2] 8.85% and -1% | [3] 22.4% and 18.1% | [4] -6.15% and -19.5% | [5] 3.35% and 14.9% | [6] -12.7% and -3.55%

NCC(=O)NC(Cc1ccccc1)C(=O)O (stereo not given) (H-Gly-[ξF]-OH)
inactive: [1] -28.9% and -14.6% | [2] -14.6% and -12.2% | [3] -1% and -20.6% | [4] -3.9% and -2.65% | [5] -8.25% and -10% | [6] -3.75% and -13.3%

Cc1ccc(C2SCC(=O)N2CCN2C(=O)CSC2c2ccc(C)o2)o1 (stereo not given)
inactive: [1] 7.1% and 5.95% | [2] 16.1% and 8.45% | [3] -2.45% and 17.6% | [4] 3.15% and -0.1% | [5] -1.45% and -3.45% | [6] 13.2% and -12.4%

C/C(=N\O)c1ccccc1
inactive: [1] -11.2% and 18.9% | [2] -20.4% and -5.5% | [3] -3.5% and 13% | [4] 2.8% and -13.4% | [5] 8.3% and -2.6% | [6] -19.9% and 14.5%

O=c1[nH]c(=O)n(C2OC(CO)C(O)C2O)c2nccnc12 (stereo not given)
inactive: [1] 10.5% and 5.1% | [2] 8.9% and 4.95% | [3] 0.55% and -5.75% | [4] 26.8% and 2.95% | [5] -13.2% and -20.9% | [6] 4.55% and -11.4%

CCc1ccc(N)cc1
inactive: [1] -16.4% and -3.75% | [2] -16.6% and 4.3% | [3] -23.4% and -4.25% | [4] -5.55% and -28.5% | [5] -16.5% and -11.1% | [6] -16.7% and 4.35%

CC(O)COc1ccc(C2CCCCC2)cc1 (stereo not given)
inactive: [1] 27.9% and 8% | [2] 10.4% and -21.6% | [3] 7.3% and 16.4% | [4] -10.2% and -25.9% | [5] -2.55% and -5.5% | [6] -11.6% and 13%

CC(=O)OCC(OC(C)=O)C(OC(C)=O)C(OC(C)=O)C(COC(=O)c1ccccc1)OC(=O)c1ccccc1 (stereo not given)
inactive: [1] 4.35% and 18.9% | [2] -3.75% and 5.75% | [3] -10.6% and -4.1% | [4] -21.1% and 3.7% | [5] 4.35% and -0.35% | [6] 2.15% and 10.3%

CN1C(=O)N/C(=C\c2ccc(S(=O)(=O)N/N=C\C(O)C(O)C(O)C(O)CO)cc2)C1=O (stereo not given)
inactive: [1] 2.65% and 7.85% | [2] 8.3% and 22.2% | [3] 17.9% and -4.2% | [4] 7.65% and 3.75% | [5] -19.1% and -1% | [6] 15.3% and 41.5%

From PubChem BioAssay (NCI)
